Reference: PubChem BioAssay AID1159506 (National Center for Advancing Translational Sciences (NCATS), 2015)
Whole data set: some 59,000 sequences, median the read-out near -0.00055, cut for the lowest 2% near -2. Only a selection was taken, and the lowest values are over-represented in it overall.

assay: Identification of proteins required for the processing of the EWS-FLI1 nascent transcript; details: TC32 Ewing sarcoma NR0B1-luc vs CMV-luc (EWS-FLI1 target promoter against control promoter), 48 h; screened at 20 nM (by protocol);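 note: robust z of luciferase light less the median z of siRNAs with the same seed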
Summary of the method: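 Genome-wide siRNA screen (Ambion v4.1, three siRNAs per gene, 20 nM final, RNAiMax) in Ewing sarcoma TC32 cells carrying NR0B1-promoter or CMV-promoter luciferase; OneGlo luciferase read 48 h post-transfection. Data normalized, z-score-MAD transformed and seed-adjusted.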

| Sequence | seed-corrected z-score |
| --- | --- |
| AAAGCAGUUGGAACCGUUG against KRTAP24-1 | 0.448 |
| AUACUGUAGACGUACCUCU against F2R | -0.762 |
| UUGGGUUCGAUAUCUGCUU against CALML4 | 0.413 |
| UCAAGUACAUUGCAGUUUG against PDK1 | -0.235 |
| UAACCUCCAUCCGAGGUGG against INHA | -0.1 |
| UUACUGGAGACCAAUCUUC against FDFT1 | -1.01 |
| UGAAUGUCUUGCGAUUUGC against CADM2 | 0.122 |
| UCCGUUAUUAGCAUCUGCC against 6-Mar | -0.0888 |
| UCCUGCUUCAUAUCUUCUG against C19orf66 | -3.54 |
| UAAGGCUUUAGUGAGCUCU against FXN | 0.805 |
| UGUAUUACAAUAUUCCUUC against LACE1 | -0.00635 |
| UGUCAUAUACGCUCCAUAC against EYA4 | -0.104 |
| AAAAGUCCUAGCAUAUUCC against ZER1 | 0.406 |
| UAUGGGUCUACCGUCACAC against MIOS | -1.14 |
| UCAAAGUCGAUUUCAAUCU against BRD4 | -2.4 |
| UAUAGUAAUCAGCUAGUGG against MED6 | -3.7 |
| UUCUUUUGACUCUUAGUCC against CLEC4C | -2.28 |
| UACAAGUCAAGCUCUCACA against LOC727799 | -0.236 |
| ACAACUAUGAUUUUAAGGC against ACSL1 | 0.252 |
| AUCAGUACUAAAAUAUCGG against ATG2B | 0.25 |
| UAAGGUUCGGAUAUGGGUA against C9orf24 | -0.108 |
| UAAGAUAUUUGUCCAACAG against YWHAB | 0.25 |
| UGCUGUAUCCUCUAUAUCC against RFX5 | -0.0572 |

| Sequence | seed-corrected z-score |
| --- | --- |
| UCCAUGUUGUCGAUCAUCU against RGS9BP | -2.21 |
| UCUGCUGCUCGUCAAGUUC against MAP2K2 | 1.77 |
| UCAAAGGUCACGGUCAGGA against PRDM15 | -1 |
| UCUCGUAGAACAUUGCUGG against VPS53 | -0.933 |
| UCUGGAUGGAGGUUUGUUC against SLC38A10 | 1.34 |
| UUGGGUCCGAGGAACAACU against ZNF469 | 0.678 |
| UGGGCUUGUAGAAGUGUCU against DGAT1 | -0.22 |
| AAAGAUUAAGGUACCAUAG against OR5J2 | 0.72 |
| UUGUCGUUCAGCAAACUCC against ASCC2 | -2.07 |
| UUAUCUGGAAUGAACAAUG against PHF3 | -0.486 |
| UGAGGUUAUACGUUCCCUG against KIAA1549 | -0.0625 |
| UAGUCAACGUUGGACACGG against PRR22 | 0.319 |
| UUUGAUACCUCCUUUACCC against HELB | 0.388 |
| UUUCGUGUUGCCGUAUUUC against GEMIN5 | 0.131 |
| UCCAGUAGUAGUCUUCCAG against MAF | -2.92 |
| AAAGGUUCACCACAUAGCC against SORL1 | -3.01 |
| UUUCCGUACAUUGUGGUCC against ATP13A5 | 0.276 |
| UCAGAAAUGACCUUGUUGC against LOC729187 | 1.39 |
| UUACGUAAUCCAGGGAUCG against LANCL2 | -1.2 |
| UAUAUAUCGUGCUUGAUAC against RIPK2 | 0.0696 |
| UAAUAGACCACGGAGUCUU against TMEM130 | -3.42 |
| AUGGCUUCAACAAGCAUCU against HGH1 | -0.109 |
| AACCGUUUCAUAAACUCCC against MCMBP | 0.188 |

| Sequence | seed-corrected z-score |
| --- | --- |
| GUUACAUACCUUUUUCUCU against GTF2H2B | 0.209 |
| AAGCAUAAAAGGUUCCUGU against IRF4 | 0.397 |
| UGUAGCAUGACCGUCUUCC against LINC00239 | -0.84 |
| UACUGAAUCACUCCCUUGA against GALK1 | -0.0112 |
| AAUGGUAGAACAUCCCUGC against RIN2 | -0.24 |
| UAUGUCUUUCAGACUGACC against RPTN | -1 |
| AAACUGACAAGUAGACUGG against ANKRD27 | -0.601 |
| AUAGGUUCCUGUCUGUUGG against PYCRL | 0.415 |
| AAAGUAAAGAUAUGCGUGU against TBX21 | 1.07 |
| AGAGGUCUGAGCACAGUUC against HSPA6 | -1.34 |
| UGAUCUACCUGCUUGUGCC against USP17L9P | -0.147 |
| UUUAUUAUGAUCUUCCGAG against PIP | 0.162 |
| UUUGCAAUGACACGAAGCC against APOL4 | 0.249 |
| UUCCUCAAAACUGCAGACU against LOC729451 | -0.00746 |
| UCCUGAUCUAUCCAUAGGC against IFITM3 | -0.0222 |
| AAAUGUACAGGGAUCCAGG against ACCSL | -2.2 |
| UUGAUCAACAUAAUCAAGC against ASB14 | -0.125 |
| UAAACAGUGAUUGCACCAC against ZNF497 | -1.22 |
| ACAUAUAGUAUCAUUAUGG against SLC35D2 | 0.0309 |
| AUCCAUCAAAGCGAUAUUC against GBE1 | -1.06 |
| AAUGCUCCAAGACUGGAGG against PTCRA | -1.44 |
| AAGUUACCCACGUAGAUGC against SRSF1 | -1.35 |
| UAUGUGAUUCUGGUGCUUG against LEMD1 | 0.794 |

| Sequence | seed-corrected z-score |
| --- | --- |
| UAAUGUCUAAGGAAGAUUU against ZBTB8A | 0.693 |
| UUCUUUUCCACCUCCAUAG against HDGF | -12.4 |
| AUAGUAAUUCCUGGUAAAG against CYBA | -3.24 |
| UCGAUCUUCAGGUCGUUGC against ATXN1 | -0.921 |
| UAAUCAAUCAUAGAGAUAG against GSTO1 | 0.0812 |
| AUGUUUCCCAUAACAGUGG against OR4D2 | -3.19 |
| UUGACAUUUACUUCAGUUU against TRABD | 0.607 |
| AUAGUAAAUAAACACUGCC against RHBDL2 | -2.55 |
| ACUGCUUUCCUUAAAAUCC against CCDC40 | -3.74 |
| UAUUCUGUAGGCUCAAAAC against KRTAP4-11 | -3.43 |
| UAUGCUAAGGUAGCAGUUG against RNF133 | 0.16 |
| UUUUCGCUACUUGAGUUGC against SLC35F5 | -1.12 |
| UGAUGAAGUAGAGACGUGC against EXTL2 | 0.177 |
| UAAGAAAAUAGGGAGGCCG against H1F0 | 0.96 |
| UCAAUUACACCCUCAUUUG against SRSF6 | -2.18 |
| UAGCCAUUCUCGCUCAUGC against AZU1 | 0.88 |
| AAGGAUACCAUCAUGUAGC against FZD3 | 0.547 |
| UCAUUUUCGACCACCUUUC against WBSCR16 | -0.738 |
| AACUGAACAUUUAUAGAGC against MTERF2 | 1.28 |
| UUCCGUUCCACCUCCAUCA against SPATC1 | -2.15 |
| UGUUUAGUAGCAGAUCUCC against PSMD6 | -2.83 |
| UAGGGAUUCCCUGUAGUUC against COLEC10 | 1.57 |
| UCCCGUAAAACAGAGACAC against OR2C3 | -0.66 |

| Sequence | seed-corrected z-score |
| --- | --- |
| AUAUCAUUUACUGACAUAG against DNAJB4 | -0.41 |
| UGAUUAACCAGUACUGAUG against C5orf42 | 0.83 |
| UACACUAGCAUUGCACUCC against ARHGEF19 | 0.989 |
| AACGAAGCAAGCAUGGUCC against LARP6 | -0.832 |
| UGUUGUUCUUGACUGACUG against SNRPD2P1 | -4.32 |
| UACGAUCAUUGCACUGUCC against FBN1 | -0.21 |
| UGUACAAGAAGUCAUAAGC against DSE | -0.289 |
| UCAUUUCGCACAGCUUCCU against RARG | 0.369 |
| AAACGGUACAGAGCGCUGC against C1orf233 | -1.64 |
| UCUGUGAGCAGUUUCCACU against SOX21 | -2.74 |
| UUCGUGUAGGGUGUGUAGC against OSGIN1 | 0.000927 |
| UAGCUUCAAUACUUCAUCC against LRRC27 | -0.986 |
| UCUGUGGAUACUGAUAUUC against NRG1 | 1.7 |
| UUAGGAACUCGAACGACGU against GTF2F1 | 0.889 |
| AAAGCUGCGUCUUGUCUCG against LDLRAD2 | -3.83 |
| UCAUAGUCCAUUCAGAGUU against CEACAM19 | 0.0695 |
| UCAUGGGUCACGUCAGCUG against SLC2A1 | -0.895 |
| UGUUUUACCAACAGCACCA against CDC42 | -1.21 |
| UAUUGAUGCUGCAUGACCC against ITGAM | 0.677 |
| UUGCGAAUGAGGUUGUAGG against PIK3C2B | -0.721 |
| AUCUGAUCCAUAUUCUCCC against DIEXF | 0.628 |
| ACUGGAAUAAGACCGGCUG against EMCN | -0.0798 |
| UCCAAAUUUGAGUACAUCC against SNIP1 | 0.505 |

| Sequence | seed-corrected z-score |
| --- | --- |
| UUCUUGACGUGCUUCAUUC against SCO1 | -0.488 |
| UUUCUGGUAAAACUCCUCA against HS1BP3 | 0.892 |
| AUUGUAACGGGUUUUGUUC against CHRNB4 | -0.325 |
| UUGUGGUCAAUGCCCUUGG against UBIAD1 | -0.444 |
| UUGACUACGAUGAGCUUGC against ETV3L | 1.16 |
| UGGGUAUGUAGUAAUCUCG against ADGB | -3.05 |
| AUACUGGAUAUCAUAGUUC against ARG2 | -2.32 |
| UCGCUGACUCCAGAUAUGC against AP1G2 | -0.0794 |
| UUAAAUACAGCUCCUGUUA against AQP11 | 0.0289 |
| UGAGUAGAUGAUCUUGUCG against GNA11 | 0.913 |
| AGAAGAUGAAUCACAGAGC against BAGE4 | -0.377 |
| AUGUAUUCCAUUCUCACCG against GRSF1 | -4.16 |
| UGAGGGUUUAGCAUCAAGC against PCGF1 | -1.47 |
| UCCAGUUCUUUCUUGGUCG against GTPBP6 | 0.447 |
| UAUGGAAAAAUUAAUCUGU against RAC1 | -0.118 |
| UGUAUAGAAAAAUUCACGC against CRY1 | 0.235 |
| UAGGGUUGGACUUUUUGUC against CYB5R3 | 0.597 |
| UGGGUCAUGUGCUCUAUCC against HDGFL1 | -0.0953 |
